Test results from the OligoGym collection.

What follows are sequences tested against C6orf203 (assay: pooled miR-30 sensor sort-seq; sequence = guide strand). Details: shRNA.
Also: reference of the scale not given here.

Sequence	sensor-assay potency score (higher = more potent)
TATTTTAATAAAAATGTCCTAT	-0.604
TTAAACTTTTCCACCGCCGTAA	-0.414
TTATAGTTTTTGACTACAGTAG	-0.647
TTTCACTTTCAGTCTTCTCTTC	0.689
TAGTAGATTTTGTAGACCTTAT	-0.878

What follows are sequences tested against C6orf223 in the same assay as above. Details: shRNA.

Sequence	sensor-assay potency score (higher = more potent)
TCTTCTGGATGCTCTGACCATC	-1.03
TTTCTTCTCGCGCTCGGGGTGT	-0.841
TTGGCTGAGTCAGACTCTCGGA	-0.102
TTTGAGGACAGCTGAAGTCTTG	-0.66
TTCTTCTGGATGCTCTGACCAT	-0.868
AAACACTCTGTCTTCCTGCTTT	0.482
TAATTAGAGCGCATTAGCCGTG	-0.678
AATTAGAGCGCATTAGCCGTGC	-0.806
TAATTTCTTCTCGCGCTCGGGG	-0.685
AAGTCTTGCCACTTCTTCTGGA	-0.0269
TAGAGGAGAGCTCTGAGCCTGG	-0.55
TTGAGGACAGCTGAAGTCTTGC	-0.761

Each sequence was assayed against C6orf48 in the same assay as above. Details: shRNA.

Sequence	sensor-assay potency score (higher = more potent)
TGACAGCTGCTCACACAGGATA	-1.51
ATATTGTGTCAGCAAATTCCAT	-1.29
TGTCAGCAAATTCCATAGCAAG	-1.37
TCACACAGGATAATACAGGAAA	-0.815
TTAGGATATGCCCAGCACCAGG	-1.71
AGTTGCAGGAATCACTGTCTAA	-1.7
TATTGTGTCAGCAAATTCCATA	-0.54
TAAGTTCTTAGGATATGCCCAG	-0.415
AAGTTCTTAGGATATGCCCAGC	-0.846
TTCCATAGCAAGGAAGGAGAAC	-0.82
TCAAGTTGCAGGAATCACTGTC	0.907
ATAGCAAGGAAGGAGAACAGGC	-1.07

Each sequence was assayed against C6orf58 in the same assay as above. Details: shRNA.

Sequence	sensor-assay potency score (higher = more potent)
TTCTGTACAAAGATAACCTATA	-1.09
TAGATTTATCCACATTGTCAAG	-1.66
TATGATTTTATACATCCCCATT	-1.55
TTACACCAGAATCAACCGCAGC	-1.25
TATTCTGTTCATTATCTGGTGC	-0.148
TAGAATAATAATCATATCTGTC	-0.538
TAATTCATTAATCATTTCCTGA	-0.771
TTGGATCAGCTAATCTGCCTGT	0.319
TTACTGATTGTCAAGTTCGAGT	-0.967
TTTATCCACATTGTCAAGCATA	-1.01
TTTCTGTACAAAGATAACCTAT	-0.334
